Calls of active or inactive are those of the source.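 Rule for the calls: active = NADPH fluorescence slope more negative than the mean of all samples by about 3 SD, 99.7% confidence; inactive = the rest.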
Target: Voltage-gated potassium channel subunit beta-2 (Rattus norvegicus) (UniProt P62483)
Assay: enhancers of rat Kvbeta2 NADPH turnover – biochemical, NADPH fluorescence, primary screen (AID 623);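 note: fluorescence intensity change per second fitted from 20 to 320 s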
Conditions: Recombinant KvBeta, NADPH fluorescence decrease slope, 10 min; at 10 µM; active compounds read low

Chain of Voltage-gated potassium channel subunit beta-2 (Rattus norvegicus) (P62483 whole entry, looked up): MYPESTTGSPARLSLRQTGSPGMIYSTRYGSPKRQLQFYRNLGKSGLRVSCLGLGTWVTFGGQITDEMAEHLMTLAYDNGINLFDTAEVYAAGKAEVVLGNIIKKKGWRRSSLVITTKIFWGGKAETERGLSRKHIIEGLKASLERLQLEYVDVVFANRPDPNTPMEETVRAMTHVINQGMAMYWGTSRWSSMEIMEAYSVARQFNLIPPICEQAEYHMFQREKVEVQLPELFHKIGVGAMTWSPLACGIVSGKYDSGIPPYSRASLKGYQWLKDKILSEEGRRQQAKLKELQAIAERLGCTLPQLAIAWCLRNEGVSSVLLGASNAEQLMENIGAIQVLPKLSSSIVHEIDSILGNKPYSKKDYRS

NADPH fluorescence slope, inactive:
CCOCCCNC(=O)CS(=O)(=O)Cc1nc(-c2cccc(OC)c2)oc1C 4.7e-07
Cc1ccc(Br)cc1S(=O)(=O)N1CCN(c2ccccc2)CC1 -1.8e-05
Cn1c(=O)c(=O)n(C)c2cc(S(=O)(=O)N3CCN(c4cccc(C(F)(F)F)c4)CC3)ccc21 1.2e-05
Cc1cccc(N2CCN(C(=O)C3CCCN(S(=O)(=O)c4c(C)noc4C)C3)CC2)c1C (stereo not given) -2.7e-05
COc1ccc(-n2c(SCC(=O)N3CCCCC3C)nnc2-c2cccnc2)cc1 (stereo not given) -5.2e-05
NCc1cccc(-n2cccn2)c1 4.5e-06
COC(=O)CSC1=C(C#N)C(c2ccccc2)CC(=O)N1 (stereo not given) -1.7e-05
Oc1ccc(N2CCN(C(c3ccncc3)c3nnnn3C3CCCC3)CC2)cc1 (stereo not given) -4.4e-05
CCc1nc2scc(-c3ccccc3)c2c(=O)n1N 6.4e-05
CN(Cc1cccs1)C(=O)CCc1ccc(S(=O)(=O)N2CCOCC2)cc1 -3.6e-05
CC1=C(C(N)=O)C(c2ccccn2)n2nc(SCc3ccccc3)nc2N1 (stereo not given) -8.8e-05
CCOc1ccc(NC(=O)c2ccccc2O)cc1 -2e-05
O=S(=O)(c1ccc2ccccc2c1)N1CCCCC1 -2.4e-06
N#CC1=C(N)OC(c2ccccc2)=C(C#N)C1c1ccc2c(c1)OCO2 (stereo not given) -9.1e-05
Cc1cc(C)c2c(=O)n(CC(=O)NCCCN3CCOCC3)sc2n1 -3.1e-05
COC(=O)CNC(=O)COC(=O)c1cc(Cl)cc(Cl)c1N 1.6e-05
CCOc1ccc(NCc2nnc(SCC(=O)Nc3cc(C)on3)n2-c2ccccc2OC)cc1 -2.8e-05
CCN(CC)CCNC(=O)c1ccc(CS(=O)(=O)c2ccc(Br)cc2)o1 -3.9e-05
CCCn1c(=NC(C)=O)c(C#N)cc2c(=O)n3cccc(C)c3nc21 -1e-05
CCn1c(=O)c(C(=O)Nc2cccnc2)c(O)c2ccccc21 -4.5e-05
Cc1cccc(C2CC(c3ccccc3)Nc3nc(N)nn32)c1 (stereo not given) -5.7e-06
CCOC(=O)CN1CC23C=CC(O2)C(C(=O)Nc2ccc(C(C)=O)cc2)C3C1=O (stereo not given) -2.3e-05
COc1ccccc1CNC(=O)C1CCCN(S(=O)(=O)c2cccc3cccnc23)C1 (stereo not given) -5.8e-05
COc1ccc(C2=NO[C@@H]3C(=O)N(c4ccc5c(c4)OCCO5)C(=O)[C@H]23)cc1OC 8.6e-06
CCOC(=O)c1ccccc1NC(=O)CSc1nnc(COc2ccccc2C)n1C -4.2e-05
COC(=O)c1sc(N2C(=O)C(O)=C(C(=O)c3ccc(C)o3)C2c2ccc(F)cc2)nc1C (stereo not given) -5.6e-05
CCN(CCNC(=O)CS(=O)(=O)Cc1nc(-c2cccc(OC)c2)oc1C)c1ccccc1 -4e-05
CN(CCNS(=O)(=O)c1ccc2c(c1)oc(=O)n2C)Cc1ccccc1 -4.2e-05
CC1CCN(c2nc3c(c(=O)[nH]c(=O)n3C)n2CCSc2ncccn2)CC1 -8.7e-05
COc1cc2c(C)nc(C)c(C#N)c2cc1OC -4.4e-05
COc1ccc(N(CC(=O)Nc2ccc(F)c(Cl)c2)S(=O)(=O)c2c(C)noc2C)cc1 1.3e-05
Cc1nc2ncnn2c(N2CCC(C(=O)NC3CCCC3)CC2)c1Cc1ccccc1 -0.000271
CCC(C)(C)NC(=O)C(c1ccco1)N(C(=O)Cn1nnc2ccccc21)c1ccc2c(c1)OCO2 (stereo not given) -2e-05
Fc1cccc(NCc2cn3ccccc3n2)c1 -1.6e-05
COc1ccccc1N1CCN(Cc2nc(N)nc(Nc3ccc(C)c(Cl)c3)n2)CC1 1e-05
COCCCNC(=O)CSc1ccc(Cl)cc1 -5e-05
CS(=O)(=O)NCCSCc1c(F)cccc1Cl -2.1e-05
O=C(NCC1CCCO1)C1CCC(CNS(=O)(=O)c2ccccc2)CC1 (stereo not given) -4e-05
Cc1ccc(C2C(C(=O)c3sc(C)nc3C)=C(O)C(=O)N2CCN(C)C)o1 (stereo not given) -4.5e-05
O=C(Nc1nc2c(s1)CCCC2)C1COc2ccccc2O1 (stereo not given) -1.6e-05
